Assay results reported in PubChem BioAssay AID651699 (Sanford-Burnham Center for Chemical Genomics, 2012).
The whole screen tested about 360,000 compounds, of which about 2,100 (0.58%) were called active. The sample holds actives, similar compounds and a random draw of the others, so the mix is not that of the screen. Values without a mark were called inactive. Cut-off read from the data, not from the text of the source: active = inhibition above about 36%; inactive = the rest.

These compounds were tested against NEDD8-conjugating enzyme Ubc12 (Homo sapiens) + NEDD8-activating enzyme E1 regulatory subunit (Homo sapiens) (UniProt P61081+Q13564) (assay: NEDD8 transfer onto cullin, blockade – biochemical, TR-FRET, uHTS, NAE and Ubc12, primary screen (AID 651699)). Details: TR-FRET cullin neddylation, at 25 µM, hits give high values.
Chain of NEDD8-conjugating enzyme Ubc12 (Homo sapiens) + NEDD8-activating enzyme E1 regulatory subunit (Homo sapiens) (P61081 whole entry, looked up): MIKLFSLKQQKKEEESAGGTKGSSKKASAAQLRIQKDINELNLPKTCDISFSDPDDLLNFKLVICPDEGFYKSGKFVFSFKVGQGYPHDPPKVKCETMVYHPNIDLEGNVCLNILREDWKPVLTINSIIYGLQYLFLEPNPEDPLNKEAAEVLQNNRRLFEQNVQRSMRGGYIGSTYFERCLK
Chain of NEDD8-conjugating enzyme Ubc12 (Homo sapiens) + NEDD8-activating enzyme E1 regulatory subunit (Homo sapiens) (Q13564 whole entry, looked up): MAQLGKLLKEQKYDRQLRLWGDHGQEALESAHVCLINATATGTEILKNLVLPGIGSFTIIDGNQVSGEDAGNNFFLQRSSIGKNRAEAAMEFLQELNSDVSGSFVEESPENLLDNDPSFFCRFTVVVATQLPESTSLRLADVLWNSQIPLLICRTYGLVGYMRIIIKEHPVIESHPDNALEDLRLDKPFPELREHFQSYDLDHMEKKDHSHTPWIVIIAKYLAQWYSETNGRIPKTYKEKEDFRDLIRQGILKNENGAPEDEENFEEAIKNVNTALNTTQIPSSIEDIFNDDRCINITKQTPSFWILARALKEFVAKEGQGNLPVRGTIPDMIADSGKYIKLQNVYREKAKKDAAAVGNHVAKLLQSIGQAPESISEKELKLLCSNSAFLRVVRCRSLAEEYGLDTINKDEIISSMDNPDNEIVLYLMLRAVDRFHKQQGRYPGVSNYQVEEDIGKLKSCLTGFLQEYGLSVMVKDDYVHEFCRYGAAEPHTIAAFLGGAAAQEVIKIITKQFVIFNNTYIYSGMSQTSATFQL

Row | SMILES | inhibition
1 | COc1ccc(CNC(=O)CN(c2ccc(OC)c(Cl)c2)S(=O)(=O)c2ccc(C)cc2)cc1 | 8.36%
2 | CCN(CC(=O)NCc1cccs1)c1nnnn1-c1ccccc1 | 0.19%
3 | COCc1ccc(C(=O)N2CCc3c([nH]c4ccccc34)C2c2ccccn2)s1 (centres undefined) | -1.93%
4 | COc1ccc(N2CC(C(=O)N[C@@H](C)C(=O)N3CCCCC3)CC2=O)cc1 (some centres undefined) | -5.41%
5 | COc1ccc(CCNC(=O)CCCCCNC(=O)N2CCn3c2nc2ccccc23)cc1OC | 7.99%
6 | O=C(NCCc1ccc(F)cc1)c1n[nH]c2ccccc12 | 9.02%
7 | COCCn1c(C)cc(C(=O)CSc2nnc(C3CC3)n2C2CC2)c1C | 2.64%
8 | COc1cc(S(=O)(=O)N2CCOCC2)ccc1NC(=O)COc1ccc(N(C)S(=O)(=O)c2ccc(C)cc2)cc1 | -8.3%
9 | O=C(CN1CCN(C(=O)C2CCCO2)CC1)Nc1c(Cl)cccc1Cl (centres undefined) | 10.6%
10 | Cc1ccnc(NC(=O)C(C)N2C(=O)c3ccccc3C2=O)c1 (centres undefined) | 9.23%
11 | COC(=O)Cn1c(=NC(=O)CSCC(=O)Nc2cc(C)on2)sc2ccccc21 | 6.58%
12 | COc1ccc(CN(CC(=O)NC2CCCC2)C(=O)CCC(=O)Nc2cc(C)on2)cc1 | 6.41%
13 | Cc1ccc(CSCC(=O)N(C)CC(=O)Nc2ccc(C)cc2)cc1 | 5.66%
14 | COc1cccc(/C=N/Nc2cc(C)nc(-c3ccccc3O)n2)c1O | 40.2% (active)
15 | C=CCNC(=O)C1CC=CCC1C(=O)O (centres undefined) | 4.38%
16 | C[N+](C)(C)CCNC(=O)c1c[nH]c2ccccc12 | 16.8%
17 | C=CCn1c(COc2cccc3cccnc23)nnc1SCC(=O)OC | 46.5% (active)
18 | COCC(=O)N(C)[C@H]1C[C@H]2c3cc(Oc4ccccc4C)ccc3CCN2C(=O)[C@H]1[C@H](C)O | 2.1%
19 | COc1cccc(NC(=O)CN(C)C(=O)/C=C/c2cn(-c3ccccc3)nc2-c2cccs2)c1 | 60.2% (active)
20 | Cc1cc(=O)[nH]c(Nc2cccc(Br)c2)n1 | -6.28%
21 | COC(=O)C1=CN(Cc2ccc(OC)cc2)C=C(C(=O)OC)C1c1ccc(O)c(OC)c1 | 40.7% (active)

Row | SMILES | inhibition
22 | NC(=O)C1(N2CCCCC2)CCN(C(=O)c2ccc(C#Cc3ccccc3)o2)CC1 | -13.2%
23 | CC(CCO)Nc1nc2c([nH]1)c(=O)n(C)c(=O)n2C (centres undefined) | 10.7%
24 | CC1Cc2ccccc2N1CC(=O)Nc1ccc2c(c1)OC(F)(F)O2 (centres undefined) | -5.99%
25 | CC(C)NC(=S)Nc1cccc2cnccc12 | 0.89%
26 | COc1cc2cc(C(=O)N/N=C/c3cccc(OC)c3OC)[nH]c2cc1OC | 40.2% (active)
27 | Cc1cc(C)c2cc(CN(Cc3cccs3)Cc3nnnn3CC3CCCO3)c(=O)[nH]c2c1 (centres undefined) | -8.71%
28 | COCCn1c(Cc2cccn2C)nnc1SCC(=O)Nc1nccs1 | -1.55%
29 | Cc1noc(C)c1C(=O)OCC(=O)/C=C1\N(C)c2ccccc2C1(C)C | 43.7% (active)
30 | O=C(Nc1c(Br)cc2c(c1Br)Cc1ccccc1-2)C(F)(F)F | -31.9%
31 | O=S(=O)(NC1CC2CCC1C2)c1ccc(Cl)cc1 (centres undefined) | -2.94%
32 | O=S(=O)(Nc1ccccn1)c1cccc(S(=O)(=O)c2ccc(Cl)cc2)c1 | -0.91%
33 | Cc1ccc(O)c(NC(=S)NC(=O)COc2ccc(Br)cc2)c1 | 12.7%
34 | O=C(O)c1ccc2c(=O)n3c(nc2c1)/C(=C/c1ccc(OC(F)F)cc1OC(F)F)CC3 | 41% (active)
35 | COc1ccc(N2CCN(C(c3cc4ccc(C)cc4[nH]c3=O)c3nnnn3C3CCCC3)CC2)cc1 (centres undefined) | 8.39%
36 | C1=C(N2CCOCC2)/C(=C/c2nc3ccccc3[nH]2)CC1 | 43% (active)
37 | O=C(/C=C/c1cn(-c2ccccc2)nc1-c1ccc2c(c1)OCCO2)NCCCN1CCOCC1 | 46.4% (active)
38 | CCOC(=O)c1cnn(Cc2ccccc2Cl)c1N | 4.25%
39 | Cc1ccc2[nH]c3c(=O)n(CC(=O)NCCc4ccc(Cl)cc4)ncc3c2c1 | -2.38%
40 | CCOc1ccc(/C=N\NC(=O)c2c(C)nc3cc(C)ccn23)cc1 | 2.94%
41 | C[C@H](O)[C@@H]1C(=O)N2CCc3ccc(N4CCOCC4)cc3[C@@H]2C[C@@H]1N(C)C(=O)C(C)(C)C | 22%
42 | CC(C(=O)NC1CCCC1)N1CCN(S(=O)(=O)c2ccccc2Cl)CC1 (centres undefined) | -0.01%

Row | SMILES | inhibition
43 | Cc1ccc(NC(=O)COc2ccc(/C=N\NC(=O)c3cccnc3)cc2)cc1C | 56% (active)
44 | COc1cccc(Cn2cc(/C=N/NC(=O)c3cc(O)cc(O)c3)c3ccccc32)c1 | 57.8% (active)
45 | CCC(CC)C(=O)N1CC(=O)Nc2ccc(Br)cc2C1c1ccccc1 (centres undefined) | -1.94%
46 | Cc1cccc(N2CCN(C(=O)CN(C)S(=O)(=O)c3ccc4c(c3)CCC(=O)N4)CC2)c1C | 4.09%
47 | CCN(CC)c1ccc(/C=N/Nc2nc(C)cc(=O)[nH]2)cc1 | 42% (active)
48 | CC(=O)Nc1ccc(S(=O)(=O)N(CCc2ccccc2)CC(=O)N/N=C/c2ccc(C(=O)O)cc2)cc1 | -5.24%
49 | O=S(=O)(c1cccc(Cn2nnc(-c3ccc(F)cc3)n2)c1)N1CCOCC1 | -1.01%
50 | CC(Oc1ccc(F)cc1)C(=O)Nc1ccccc1C(=O)NC1CC1 (centres undefined) | 4.37%
51 | COCCn1c(C)cc(C(=O)COC(=O)/C=C/c2cccc(OC)c2)c1C | 12.7%
52 | CCN(CC(=O)Nc1c(F)cccc1F)C(=O)c1cnc(C)cn1 | -6.81%
53 | O=C(CCc1nnc(Cc2ccc3c(c2)OCO3)o1)NCCc1ccccc1Cl | -1.6%
54 | COc1ccc(/C=C/C(=O)OCC(=O)N2CCN(S(=O)(=O)c3ccc(C)cc3C)CC2)cc1OC | 24.4%
55 | Cc1noc(C)c1COc1cccc(C(=O)Nc2cccnc2)c1 | -1.48%
56 | CCOc1cc(/C=N/NC(=O)c2ccncc2)cc(Br)c1O | -8.9%
57 | COc1ccc2c(c1)C(C)=CC(C)(C)N2C(=O)Nc1ccccc1 | 41.3% (active)
58 | COC(=O)C1(O)CC(C(C)C)=NN1C(=O)c1ccc(Cl)cc1 (centres undefined) | 10.8%
59 | Cc1ccc2cc(C#N)c(NCCNC(=S)NCCCN3CCOCC3)nc2c1 | 50.7% (active)
60 | CSc1nc2nc3c(c(=O)n2[nH]1)CCC3 | -7.01%
61 | O=C(c1cc(-c2ccco2)nc2ccccc12)N(Cc1nnc(-c2ccc(Cl)cc2)o1)C1CC1 | 38.9% (active)
62 | COc1cccc(C2CC(c3cccs3)=NN2C(=O)CSC2=NCCS2)c1OC (centres undefined) | 47.3% (active)
63 | CCCCc1cc2c(s1)CCCC/C2=N/O | -11.4%

Row | SMILES | inhibition
64 | CCC(C)(C)n1nnnc1C(c1cccs1)N1CCN(c2nc3ccccc3s2)CC1 (centres undefined) | 5%
65 | C=CCNC(=O)c1ccc2c3n(nc2c1)-c1ccc(C)cc1CO3 | 49.5% (active)
66 | O=C(O)CCc1nc2cc(Cl)ccc2n(Cc2ccccc2)c1=O | 9.12%
67 | CCO[C@H]1OC(C(=O)NCc2ccccc2)=C[C@@H](c2coc3ccccc3c2=O)[C@@H]1CCCO | -9.63%
68 | CC1CCCC(NC(=O)CN2CCN(Cc3ccc(Cl)cc3)C2=O)C1C (centres undefined) | 5.5%
69 | COc1ccc(N2C(=O)CC(Sc3n[nH]c(-c4ccc(C)cc4)n3)C2=O)cc1 (centres undefined) | 0.38%
70 | Clc1cccc(Cc2c(-c3cccc(Cl)c3)nc3ccc(Cl)cn23)c1 | -36.7%
71 | CCCn1nc(NS(=O)(=O)c2ccc(F)cc2)c2cc3ccccc3nc21 | -5.34%
72 | CC(=O)c1ccc(NC(=O)c2ccc(-n3cncn3)c([N+](=O)[O-])c2)cc1 | -41.9%
73 | CC(C)OC(=O)c1ccc(COc2ccc3ccc(=O)oc3c2)o1 | 32.9%
74 | Cc1cc(C)c(C=NNc2nc3c([nH]2)c(=O)n(C)c(=O)n3C)c(C)c1 | 39.2% (active)
75 | CN(CC(=O)Nc1cccc(F)c1)C(=O)C1CC(=O)N(CCc2ccccc2)C1 (centres undefined) | -1.18%
76 | CCOc1ccc(N(C(=O)c2snc(C(N)=O)c2N)C(C(=O)NCC2CCCO2)c2c[nH]c3ccccc23)cc1 (centres undefined) | 7.52%
77 | Cc1cccn2c(=O)c3cc(C(=O)NCCN4CCOCC4)c(=N)n(Cc4cccnc4)c3nc12 | 68.3% (active)
78 | O=C(Nc1ccc(-c2cscn2)cc1)C1CCCN(Cc2ccc(CO)o2)C1 (centres undefined) | 5.08%
79 | O=C(NCc1cccnc1)Nc1cccc(NC(=O)NCc2cccnc2)c1F | 2.41%
80 | CCOC(=O)c1cn(CC)c2cc(F)c(F)cc2c1=O | 6.4%
81 | Oc1ccc(-c2[nH]ncc2-c2nc3ccccc3s2)c(O)c1 | -10.2%
82 | COCCn1nnnc1C(c1cc2ccc(OC)cc2[nH]c1=O)N1CCc2ccccc2C1 (centres undefined) | -11.9%
83 | CCOc1ccc(/C=N/NC(=O)C(C)Sc2ccccn2)cc1OCC (centres undefined) | -5.74%
84 | Cc1cc2cc(CN(Cc3cccs3)Cc3nnnn3CC3CCCO3)c(=O)[nH]c2cc1C (centres undefined) | 4.8%
